# Screens: PubChem BioAssay, National Center for Advancing Translational Sciences (NCATS)
# Sm TGR block: S. mansoni TGR enzyme inhibition; Potency, µM (highest dose often 114 µM), for the others: at the top dose activity change, negative = inhibition, most hits filed as inhibitors; 3% of 360,000 active; purified TGR, DTNB reduction, TNB absorbance 405 nm; Q962Y6; AID 485364; note: potency is the fitted concentration of half-maximal effect; nearly all actives have a fitted effect of over 60% in size
#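 TGR 20 nM + NADPH 100 uM (dispensed conc.), cpd preinc 15 min RT; start with NADPH (500 uM addition) then DTNB (15 mM addition). Kinetic TNB absorbance, 405 nm filter. Four-parameter Hill fit across titration.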
# HCMV antiviral: human cytomegalovirus inhibition; HFF cells, HCMV-luciferase reporter, 72 h; active compounds read low; activity change, negative = inhibition, % at 57.5 µM; 4.5% of 410,000 active; in the data active = activity change below about -60%; inconclusive = no clear call, values can overlap the other calls; inactive = above about -39%
#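 Compounds were evaluated in HFFs infected with an HCMV luciferase reporter virus (MOI 1 PFU/cell). Luciferase in lysates collected 72 h post infection served as the replication measure.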
# HCV inhibitor: HCV inhibition | Huh7.5.1 HCVcc-Cre infection, luciferase reporter, 44 h | 3.4% of 340,000 active | AID 651820 | Potency, µM (titrated, usually from 41.8 µM), inactives show top-dose activity change, negative = inhibition, actives largely listed as inhibitors; note: potency is the fitted concentration of half-maximal effect
#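 1,000 cells/well; 4 h culture; + compound; + HCVcc-Cre (~0.5 moi); 44 h; luciferase substrate, RT 15 min; read 15 sec.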
# VACV Venus inh: inhibitors of vaccinia virus (Venus reporter); 0.46% of 330,000 active; AID 720580; Vaccinia virus Venus reporter expression, fluorescence; Potency, µM (highest dose often 36.5 µM), for inactives: top-dose activity change, negative = inhibition, hits mostly inhibitors; calls by dose curve; tested in A549 cells; note: potency is the fitted concentration of half-maximal effect; nearly all actives have a fitted effect of over 30% in size
# FMDV antiviral: antivirals against foot and mouth disease virus; Potency, µM (top dose mostly 57.9 µM), for inactives: at the top dose activity change, negative = inhibition, most hits filed as inhibitors; AID 1159524; FMDV antiviral cell-based qHTS; 1.2% of 410,000 active; calls by dose curve; tested in HEK293T cells; note: read-out not given here; potency is the fitted concentration of half-maximal effect; nearly all actives have a fitted effect of over 45% in size
# VACV mCherry inh: vaccinia inhibition (mCherry reporter). Potency, µM (titrated, usually from 36.5 µM), for inactives: top-dose activity change, negative = inhibition, usual class: inhibitors. 0.63% of 310,000 active. AID 720579. Vaccinia virus mCherry reporter infection, fluorescence; calls by dose curve; tested in A549 cells; note: potency is the fitted concentration of half-maximal effect; nearly all actives have a fitted effect of over 35% in size
# * hit, by the source's call; i = inactive; ? = inconclusive; nt = no result shown; [ ] = another dose, or the depositor's remark. Rows were chosen to be rich in hits. Some 9.3% of all compounds tested hit in one or more screens of this group. Unless noted, calls come from the whole dose curve; as a rule, active = well fitted curve in the direction sought with a large enough effect; inconclusive = small, poorly fitted or top-dose-only effect, or another doubt; inactive = no such curve, though single readings can be large; an effect the other way counts as inactive or inconclusive. % is set by controls: 0 for no effect and ±100 for the full control effect.
SMILES,Sm TGR block,HCMV antiviral,HCV inhibitor,VACV Venus inh,FMDV antiviral,VACV mCherry inh
O=C(O)CCCn1c(O)c(C=C2N=c3ccccc3=N2)sc1=S,-13%,?,7%,nt,-29%,nt
COc1ccc(-n2nnnc2S(=O)(=O)Cc2ccc(C(=O)O)cc2)cc1,13µM*,-18,-15%,nt,28µM*,nt
Cc1occc1C(=O)N1CCCC(Nc2ccc(C(C)C)cc2)C1 (configuration not stated),-12%,-65*,-14%,-23%,0%,-26%
O=C(Nc1cccc(C(F)(F)F)c1)c1ccco1,9%,-14,10µM*,nt,12%,nt
Cc1cc(C)cc(OCC(=O)OCC(=O)NC2CC2)c1,nt,-18,1%,2%,21%,-8%
Cc1ccc(/C=C/C(=O)NCCCN2CCN(CCCNC(=O)/C=C/c3ccc(C)o3)CC2)o1,-12%,-28,4%,-3%,-20%,-11%
Cc1nc2c(ccc3c2ccc2nc(C)sc23)s1,3%,86,13%,-6%,26%,nt
CC(C)(C)c1cc(NCc2ccccn2)n2ncc(-c3ccc(Cl)cc3)c2n1,0%,-15,?,nt,4%,nt
CCOC(=O)N1CCN(C(=O)C2CCCN(Cc3nc(-c4ccc(Cl)cc4)oc3C)C2)CC1 (configuration not stated),0%,?,1.4µM*,?,?,?
CCCCC[C@H](C)N1C[C@H](COCc2ccccc2)Oc2cc(N3CC[C@@H](N(C)C)C3)ccc2S1(=O)=O,nt,-101*,nt,-16%,3%,-14%
Cc1nc2c(=O)n(C)c(=O)nc-2n(C)n1,?,-103*,0.56µM*,0.5µM*,2.8µM*,?
Cc1ccccc1NS(=O)(=O)c1ccc(C(=O)NCCCN2CCCC2=O)cc1,-5%,-32,-23%,-6%,-29%,-15%
COc1ccc(OCCSc2nc(C)nc3ccccc23)cc1,6%,-65*,?,-16%,?,-10%
CC(NC(=O)COc1ccc(/C=N/NC(=O)C(=O)Nc2ccccc2Br)cc1)c1ccccc1 (configuration not stated),3%,8,17%,3%,?,nt
O=C(Nc1ccc(F)cc1)[C@@H](c1ccccc1)N1Cc2ccccc2C1=O,4%,-5,nt,4%,46%,-2%
O[N+]1=CC=CCC1=S.On1ccccc1=S.[Zn],nt,nt,nt,?,8.9µM*,?
c1ccc(-n2cnc3cc(NCc4cccs4)ccc32)cc1,-9%,?,-30%,nt,?,nt
Cc1onc(-c2ccccc2)c1C(=O)Nc1ncc([N+](=O)[O-])s1,-3%,-96*,?,?,?,?
Cc1cc(-c2ccc(C)c(S(=O)(=O)NCCc3ccco3)c2)on1,-36%,2,-10%,nt,43%,nt
C=CCn1c(=O)c2ccccc2n2c(SCC(=O)Nc3sc(C)c(CC)c3C(=O)OCC)nnc12,-5%,9,?,-2%,-25%,?
Cc1ccc(N(Cc2ccccc2)C(=O)c2ccc(C)c(S(=O)(=O)N3CCOCC3)c2)cc1,-4%,?,32µM*,nt,53%,nt
Cc1ccc(CCNC(=O)C2CCC(=O)N(Cc3ccccc3F)C2)o1 (configuration not stated),45µM*,16,?,-7%,78%,-12%
COc1ccc(C(C)=O)cc1COC(=O)CNC(=O)c1ccccc1F,8.9µM*,38,-11%,-9%,?,-13%
CCCN(CC(=O)Nc1cc(C)on1)CC(=O)Nc1ccc(F)c(F)c1F,nt,0,?,-10%,-21%,-6%
S=C(NCCc1ccccc1)Nc1ccc(Br)cc1,-14%,-75*,0%,-22%,29%,i
Cc1ccc(C)c(NS(=O)(=O)c2cc(C(=O)NCc3ccccn3)ccc2C)c1,4%,5,-3%,-18%,41%,-24%
